Assay outcomes (PubChem)
Nrf2 block = inhibitors of Nrf2 signaling. A549 ARE-Fluc reporter, luciferase luminescence, 18-24 h. Potency, µM (titrated, usually from 46 µM), most hits filed as inhibitors. 360,000 compounds, 2.1% hits. AID 504444; also: nearly all actives have a fitted effect of over 60% in size
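Two sequential reads on A549 ARE_Fluc cells exposed to compound for 18-24 h: a CellTiter-Fluor fluorescence read for viability, then a luciferase luminescence read for Nrf2/ARE activity.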
A549 tox = counter-screen for Nrf2 inhibitors: cytotoxicity in A549 cells | 390,000 compounds, 0.16% hits | Potency, µM (doses to about 46 µM), usual class: inhibitors | A549 ARE-Fluc cells, CellTiter-Fluor viability, 18-24 h
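Cytotoxicity counterscreen: CellTiter-Fluor fluorescence was measured in A549 ARE_Fluc cells after 18-24 h of compound exposure in a concentration series. The subsequent BugLite luminescent read reports ARE-luciferase activity.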
Nrf2 ARE act = activates Nrf2 signaling; AREc32 ARE-luciferase reporter (MCF7-derived line), luminescence, 24 h; Potency, µM (series often up to 46.1 µM), hits mostly activators; 410,000 compounds, 0.31% hits; also: nearly all actives have a fitted effect of over 65% in size
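Steps: seed AREc32_Fluc cells (1000/well, 5% FBS OPTI-MEM); incubate overnight at 37 deg C; add 23 nL compound; incubate 24 hr; add Steady-Glo; hold 30 min RT; read luminescence.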
ATXN viability = reduces viability in counter-screen for ATXN expression inhibitors. 400,000 compounds, 0.49% hits. AID 651635. S2 cells (HEK-293 line with an ATXN2-luciferase reporter) viability, CellTiter-Fluor protease fluorescence, 24 h. Potency, µM (series often up to 56.7 µM), most hits filed as cytotoxic; also: nearly all actives have a fitted effect of over 40% in size
ATXN2 expr inh = ATXN2 expression inhibition | HEK-293 ATXN2-luciferase reporter, luminescence, 24 h | Potency, µM (highest dose often 57 µM), usual class: inhibitors | 360,000 compounds, 0.72% hits; also: nearly all actives have a fitted effect of over 55% in size
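qHTS (up to 57 uM final) was run with 24 h compound exposure of reporter cells at 37 °C. Each well was multiplexed: SteadyGlo luminescence measured ATXN2-luciferase expression after a fluorogenic Gly-Phe-AFC viability readout (25 uM final).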
Each line names hits and unclear results; the compound was inactive in the other large screens. Rows were chosen to be rich in hits. Some 2.9% of all compounds tested hit in one or more screens of this group. Calls follow the shape of the dose curve; as a rule, active = well fitted curve in the direction sought with a large enough effect; inconclusive = small, poorly fitted or top-dose-only effect, or another doubt; inactive = no such curve, though single readings can be large; an effect the other way counts as inactive or inconclusive.

CN1/C(=C\C=C2/SC(=S)NC2=O)C(C)(C)c2ccccc21	Nrf2 block inconclusive, A549 tox 15µM, ATXN viability 28µM (no result: ATXN2 expr inh)
COc1cc2c(cc1OC)C1CC(=O)C(CC(C)C)CN1CC2 (configuration not stated)	none
C#CC(=O)N(c1ccc(OC)c(OC)c1)C(C(=O)NC1CCCC1)c1cccs1 (configuration not stated)	Nrf2 block 23.1µM, A549 tox inconclusive, Nrf2 ARE act inconclusive, ATXN2 expr inh inconclusive (no result: ATXN viability)
COc1cc2ncnc(NCCCN3CCOCC3)c2cc1OC	none (no result: ATXN2 expr inh)
CC(=O)OC1(C(C)=O)CCC2C3CC(C(F)(F)F)C4=CC(=O)CCC4(C)C3CCC21C (configuration not stated)	Nrf2 ARE act 7.1µM
Cc1nc2ccc(C(=O)N3CCc4c(cnc(C)c4CNC(=O)/C=C/c4cccs4)C3)cc2nc1C	none (no result: Nrf2 block, A549 tox, Nrf2 ARE act, ATXN2 expr inh)
Cc1ccc(-n2nc(CO)c(C(=O)NCc3cccnc3)n2)cc1	none (no result: ATXN viability, ATXN2 expr inh)
Cc1ncc2c(c1CNC(=O)c1cncs1)CCN(C(=O)c1ccc(-c3ccccc3)cc1)C2	none (no result: Nrf2 block, A549 tox, Nrf2 ARE act, ATXN2 expr inh)
O=C(NC(=S)N(CCc1ccccc1)CCc1ccccc1)c1ccco1	Nrf2 block 18.4µM, Nrf2 ARE act inconclusive, ATXN viability inconclusive, ATXN2 expr inh inconclusive
Cc1cccc(NC(=O)CSc2ccc(-c3ccccn3)nn2)c1	Nrf2 block inconclusive (no result: ATXN viability, ATXN2 expr inh)
COc1ccc([N+](=O)[O-])cc1NC(=S)NC(NC(=O)C(c1ccccc1)c1ccccc1)C(Cl)(Cl)Cl (configuration not stated)	Nrf2 block 14.6µM, A549 tox inconclusive, ATXN viability inconclusive, ATXN2 expr inh 22.4µM
CC(Oc1ccc(F)cc1)C(=O)Nc1cc(-c2ccc(F)c(F)c2)no1 (configuration not stated)	Nrf2 block inconclusive (no result: ATXN viability, ATXN2 expr inh)
O=[N+]([O-])c1ccc(/C=N/n2c(CO)nc3ccccc32)s1	ATXN2 expr inh inconclusive
COc1ccc(C2CC(c3ccccc3)Oc3cc(OC)ccc32)cc1 (configuration not stated)	none (no result: Nrf2 ARE act, ATXN viability, ATXN2 expr inh)
COCCN1CCN(C(=O)c2cnn(-c3nccc(-c4cc5ccccc5o4)n3)c2C2CC2)CC1	none (no result: Nrf2 block, A549 tox, Nrf2 ARE act, ATXN2 expr inh)
Cc1c(C(=O)NCCc2cccnc2)cnn1-c1nccc(-c2ccccc2F)n1	none (no result: Nrf2 block, A549 tox, Nrf2 ARE act, ATXN2 expr inh)
CN(C)S(=O)(=O)c1ccc2[nH]cc(/C=C/c3nc4ccccc4c(=O)n3-c3ccccc3)c2c1	Nrf2 block 10µM (no result: ATXN viability)
CCN(CCO)c1ccc(N=Nc2cc(C)[nH]n2)cc1	Nrf2 block inconclusive, A549 tox 9.2µM, ATXN viability inconclusive, ATXN2 expr inh inconclusive
CCOc1ccc(-c2nc(C(N)=O)c3c(n2)n(-c2ccc4c(c2)OCO4)c(=O)n3CC)cc1	none
N#Cc1ccc(CN2CCN(C(=O)c3ccc(S(=O)(=O)NCc4ccco4)cc3)CC2)cc1	Nrf2 block 8.2µM, A549 tox inconclusive (no result: ATXN2 expr inh)
O=C1c2ccccc2-[n+]2ccc3c([nH]c4ccccc43)c21	ATXN2 expr inh 2.7µM (no result: Nrf2 block, A549 tox, Nrf2 ARE act, ATXN viability)
O=C1c2cccc3cccc(c23)C(=O)N1c1ccccc1Cl	Nrf2 block inconclusive, ATXN viability inconclusive (no result: ATXN2 expr inh)
COc1ccccc1CCNC(=O)CSc1nc(-c2ccco2)cc(C(F)(F)F)n1	Nrf2 block inconclusive
Cc1ccc(S(=O)(=O)CC(=O)N2CCN(c3cccc(C(F)(F)F)c3)CC2)cc1	Nrf2 block 23.1µM
COc1ccc(CN(C)C(=O)C(Cc2ccccc2)NC(=O)c2ccccc2)cc1F (configuration not stated)	ATXN viability inconclusive
CCOC(=O)N1CCC(N(C(=O)Nc2ccc(Cl)c(Cl)c2)C(C)CC)CC1 (configuration not stated)	Nrf2 block 14.6µM, A549 tox inconclusive
CCOc1ccccc1CNC(=O)Cn1nc(C)c2c(C)n(-c3ccc(C)cc3)nc2c1=O	Nrf2 block 9.2µM, ATXN viability inconclusive (no result: ATXN2 expr inh)
O=C(COCCOCCOCC(=O)Nc1c(I)cc(I)c(C(=O)O)c1I)Nc1c(I)cc(I)c(C(=O)O)c1I	none (no result: Nrf2 block, A549 tox, Nrf2 ARE act)
CCC(C)NC(=O)c1sc2ncccc2c1-n1c(C)ccc1C (configuration not stated)	none (no result: Nrf2 block)
COc1ccc(OCc2cccc(C(=O)Nc3cc(C)on3)c2)cc1	Nrf2 block inconclusive, ATXN2 expr inh 2.24µM
N#Cc1c(-c2ccco2)cc(-c2ccccc2)[nH]c1=O	Nrf2 ARE act 2.5µM (no result: ATXN2 expr inh)
Cc1cccc(NC(=O)CSc2nc(-c3cccs3)cc(C(F)(F)F)c2C#N)c1	none
Cc1ccc(S(=O)(=O)c2nc(-c3ccccc3F)oc2NCc2ccccc2)cc1	none
COc1cc(NC(=O)Cn2ncc(Cl)c(Cl)c2=O)c(C)cc1[N+](=O)[O-]	Nrf2 block inconclusive, A549 tox inconclusive, Nrf2 ARE act inconclusive, ATXN viability 17µM, ATXN2 expr inh 27µM
N#Cc1nc(-c2ccc(OCc3ccccc3)cc2)oc1N1CCC(C(N)=O)CC1	Nrf2 block inconclusive
O=C(NNC(=S)NC(=O)c1ccccc1Cl)c1cccc([N+](=O)[O-])c1	none
Clc1nnc(N/N=C/c2ccccc2)c2ccccc12	Nrf2 block inconclusive, Nrf2 ARE act inconclusive
O=C(COc1ccccc1)N/N=C/c1ccc([N+](=O)[O-])o1	Nrf2 block 13µM, A549 tox inconclusive, ATXN viability inconclusive (no result: ATXN2 expr inh)
CCOc1cccc2cc(C(=O)Oc3ccc(OC)cc3)c(=O)oc12	none
CCN1CCN(S(=O)(=O)c2cc(OCC(=O)NC3CCCCC3)c(C)cc2Cl)CC1	Nrf2 block 4.11µM
Cc1ccc(C)c(N2CCN(C(=O)c3cnn(C(C)(C)C)c3C3CCN(C(=O)OC(C)(C)C)CC3)CC2)c1	Nrf2 block 20.6µM (no result: ATXN viability, ATXN2 expr inh)
CN1CCN(C2=C(Cl)C(=O)c3ccccc3C2=O)CC1	Nrf2 block inconclusive, A549 tox inconclusive, ATXN2 expr inh 24µM (no result: ATXN viability)
COCC1CCCN(Cc2ccc3c(c2)CN(C(=O)c2ccc(-n4cccn4)cc2)CCO3)C1 (configuration not stated)	none (no result: Nrf2 block, A549 tox, Nrf2 ARE act, ATXN2 expr inh)
Cc1ccc(-c2csc(NC(=O)c3ccc(Br)cc3)c2C(=O)O)cc1	Nrf2 block inconclusive
O=C(c1ccc(Oc2ccc([N+](=O)[O-])cc2Cl)cc1)N1CCCC1	Nrf2 block inconclusive, ATXN2 expr inh inconclusive
COC(=O)CC(NC1CCN(c2nc(C)c3cc4c(cc3n2)CCC4)CC1)C(=O)OC (configuration not stated)	none (no result: Nrf2 block, A549 tox, Nrf2 ARE act, ATXN2 expr inh)
Cn1c(=O)n(C)c2cc(NS(=O)(=O)c3ccccc3)c(NCc3ccccc3)cc21	Nrf2 block inconclusive, Nrf2 ARE act 13µM
CCS(=O)(=O)c1nc(S(=O)(=O)c2ccc(Cl)cc2)c(N2CCC3(CC2)OCCO3)s1	Nrf2 ARE act 11.2µM
NS(=O)(=O)c1ccc(CCNC(=O)CN2CCN(c3ccc(F)cc3)CC2)cc1	Nrf2 block 16µM, ATXN viability inconclusive
COc1ccc(-c2onc(C)c2C)cc1S(=O)(=O)NC1CCC(C)CC1 (configuration not stated)	Nrf2 block 21µM (no result: ATXN viability, ATXN2 expr inh)
O=C(Nc1nc(-c2ccc(F)c(F)c2)cs1)Nc1ccc(F)cc1F	Nrf2 block inconclusive, ATXN viability inconclusive, ATXN2 expr inh 5µM
N#Cc1ccc(NC(=O)Nc2ccc(Cl)cc2)cc1	Nrf2 block 18µM, A549 tox inconclusive, ATXN viability inconclusive, ATXN2 expr inh inconclusive
CCCc1ccc(OCC(=O)N2CCN(C(=O)COc3ccc(CCC)cc3OC)CC2)c(OC)c1	none (no result: Nrf2 block, A549 tox, Nrf2 ARE act)
